# PubChem BioAssay (EPA / NIEHS)
# Active and inactive are the calls of the source. The calls were made as follows: active = hit-call score of the fitted dose curve at least 0.9, where 1 is the maximum; inconclusive = response in the unintended direction; inactive = score below 0.9.
# Experiment: LTEA_HepaRG_LDH_cytotoxicity: Cytotoxicity Assessment in the Life Technologies and Expression Analysis (LTEA) Assay (AID 2283563)
# Description: LTEA_HepaRG is a cell based, multiplexed-readout assay that uses HepaRG, a human liver cell line, with measurements taken at 48 hours after chemical dosing on a 96-well plate.LTEA_HepaRG_LDH_cytotoxicity is one of 102 assay component(s) measured in the LTEA HepaRG cell culture assay. It is a marker of cell viability / cytotoxicity.Data from the assay component LTEA_HepaRG_LDH_cytotoxicity was analyzed into 1 endpoint. This assay endpoint, LTEA_HepaRG_LDH_cytotoxicity, was analyzed in the positive fitting direction relative to DMSO as the negative control and baseline of activity. Using a type of inducible reporter, measures of mRNA induction for loss-of-signal activity can be used to understand cell death. To generalize the intended target to other relatable targets, this assay endpoint is annotated to the cell cycle intended target family, where the subfamily is proliferation.
# A total of 1060 chemcials from the ToxCast library were tested in eight-point concentration-response experiments. Cell culture and cytotoxicity assays were conducted at Thermo Fisher Scientific's Custom Services facility (Madison, WI). A single lot of human HepaRG cells (Thermo Fisher Scientific, Frederick, MD) was used for the cell culture experiments. 96-well format collagen type I coated plates of human HepaRG cells were prepared using established methods. Briefly, cryopreserved HepaRG cells were thawed, plated at a density of approximately 100,000 cells/well in HepaRG Thaw, Plate, and General Purpose media (HPRG770, Thermo Fisher Scientific), and incubated for 48 hours. 0.5% DMSO was selected as vehicle control to balance the requisite need of DMSO in HepaRG cultures to maintain differentiation (for example, baseline metabolism, proportions of hepatocytes vs. cholangiocytes), while enabling further hepatic receptor pathway activation (for example, PXR and CAR) in response to chemical exposure. 48 hours after plating, the culture medium was replaced with HepaRG Serum-Free Incudtion Media. Cells were exposed to each test chemical in duplicate and maintained in CO2 incubators for another 48 hours. Chemical plates were thawed to room temperature and 200x concentrations of treatment groups were prepared. 8-point conentration-reponse curves were made with the highest exposure at 100 uM, followed by half-log dilutions, all in 0.5% DMSO. Each test plate contained variouse controls, induction positive controls (1mM phenobarbital), cytotoxicity positive controls ([…] aflatoxin B1), vehicle controls (0.5% DMSO), and total lysis controls (0.5% DMSO). Cell morphology images were taken using an Essen IncuCyte FLR automated microscope, with six 96-well plates imaged in about 24 minutes. Images were captured and exported and JPEG files. Spent culture media was transfered to black-well plates for the LDH assay, and remaining media was sorted at -80 C for later use. Cells were treated with RLT buffer and frozen until shipped for gene expression analysis. Total RNA was isolated from the cell suspension in 75 uL of Buffer RLT (Qiagen, Germantown, MD 20874) by Quintiles/Expression Analysis (Durham, NC) using a custom isolation procedure. Total RNA from each plate well was transferred to a preamplification plate. Fluidigm's 96.96 Dynamic ArrayTM (Fluidigm, Amsterdam, the Netherlands) technology was used for gene expression analyses by quantitative reverse transcription polymerase chain reaction (qRT-PCR, performed by Quintiles/Expression Analysis, Durham, NC)89. Standard TaqManTM Assays (Applied Biosystems/ThermoFisher Scientific, Foster City, CA) were used to assess the expression of 93 genes selected based on their selectivity and sensitivity to important hepatic receptors known to be modulated by environmental chemicals; importance in human hepatocyte functionality; and hepatotoxicity. […]
SMILES,outcome,AC50
O=c1c(-c2ccc(O)cc2)coc2cc(O)ccc12,inactive,
CC(C)(C)c1cc(C(C)(C)C)c(O)c(C(C)(C)C)c1,inactive,
O=C(O)Cc1cc(I)c(Oc2cc(I)c(O)c(I)c2)c(I)c1,,61.9 µM (active)
OCCC(F)(F)C(F)(F)C(F)(F)C(F)(F)C(F)(F)C(F)(F)C(F)(F)C(F)(F)F,inactive,
CCCCCCCCC(=O)O,inactive,
CCN(CC)CCNc1ccc(CNC=O)c2sc3ccc(OC)cc3c(=O)c12,,80.1 µM (active)
C[C@@H]1C[C@H]2[C@@H]3CCC4=CC(=O)C=C[C@]4(C)[C@@]3(F)[C@@H](O)C[C@]2(C)[C@@]1(O)C(=O)COP(=O)(O)O,inactive,
CC(C)(C)c1ccc(O)c(C(C)(C)C)c1,inactive,
CCCCCCCCCCCCc1ccccc1S(=O)(=O)O,,77.7 µM (active)
O=C(O)c1ccccc1C(c1ccc(O)cc1)c1ccc(O)cc1,inactive,
CC(C)CCCCCCOC(=O)CCCCC(=O)OCCCCCCC(C)C,inactive,
COc1ccc([N+](=O)[O-])cc1N,inactive,
C=C(C)C(=O)OCCC(F)(F)C(F)(F)C(F)(F)C(F)(F)C(F)(F)C(F)(F)F,inactive,
Cc1cc(CCN2CCN(c3nsc4ccccc34)CC2)cc2c1NC(=O)CC2(C)C,,76.8 µM (active)
c1ccc2c(c1)ccc1ccccc12,inactive,
CN(C)C=O,inactive,
CCC(C)(C)C1CCC(O)CC1 (stereo not given),inactive,
CCCOc1sc(C(=O)N2CCC(c3cc(CN)ccc3F)CC2)c(C)c1Br,inactive,
ClC1=C(Cl)C(Cl)(Cl)C(Cl)=C1Cl,inactive,
COC(=O)CCCCC(=O)OC,inactive,

SMILES,outcome,AC50
CCCCC(CC)COC(=O)CCCCC(=O)OCC(CC)CCCC (stereo not given),inactive,
O=[N+]([O-])c1ccc(O)cc1,inactive,
CC(=O)CC(C)(C)O,inactive,
O=C(OCCOCCOC(=O)c1ccccc1)c1ccccc1,inactive,
CCCCCCC(=O)O,inactive,
Cc1cc(C)c(O)c(C)c1,inactive,
CCCCCCCCCCCCCCCS(=O)(=O)Oc1ccccc1,inactive,
CCc1nn(C2CCCCC2)c2cc(C3(C#N)CCC(C(=O)O)CC3)ccc12 (stereo not given),inactive,
COCC(C)OCC(C)O (stereo not given),inactive,
CCCOC(=O)c1ccc(O)cc1,inactive,
NC(=O)N(O)[C@@H]1C=C[C@H](Oc2cccc(Oc3ccc(F)cc3)c2)C1,,73.5 µM (active)
CC[C@H](c1ccc(O)cc1)[C@@H](CC)c1ccc(O)cc1,,76.1 µM (active)
CCCCCCCCOC(=O)CCCCCCCCC(=O)OCCCCCCCC,inactive,
CC#C[C@]1(O)CC[C@H]2[C@@H]3CCC4=CC(=O)CCC4=C3[C@@H](c3ccc(N(C)C)cc3)C[C@@]21C,,11.5 µM (active)
CCCCCCCCCCCCN1CCCC1=O,inactive,
C#C[C@]1(O)CC[C@H]2[C@@H]3CCC4=CC(=O)CC[C@@H]4[C@H]3CC[C@@]21C,inactive,
CC(C)(C)CC(C)(C)c1ccc(O)c(-n2nc3ccccc3n2)c1,inactive,
Oc1cccc(O)c1,inactive,
CN1CCC[C@H]1c1cccnc1,inactive,
CCC(=C(c1ccc(O)cc1)c1ccc(OCCN(C)C)cc1)c1ccccc1,,80.5 µM (active)
